About 83,000 compounds went through this panel and 20% of them were active in at least one assay; those are over-represented in the sample as a whole.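 Single-concentration screen, 48 h exposure, 96-well plates. Endpoint: percent growth. Below 10 = active.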 Values without a mark were called inactive. The source made the active and inactive calls.

Holding throughout (test): NCI-60 one-dose screen, 48 h (100 = growth as untreated, 0 = no growth, -100 = all killed)
For one assay, the system named is SK-MEL-2 melanoma. Particulars: 10 µM unless noted.
The subject of a further assay is EKVX NSCLC. The following applies: 10 µM unless noted.
The subject of a further assay is SN12C renal. Particulars: 10 µM unless noted.
In the next assay the test system is UO-31 renal. The following applies: 10 µM unless noted.
For the next assay, the system named is TK-10 renal. The following applies: 10 µM unless noted.
The test system of another assay is A498 renal. The following applies: 10 µM unless noted.
Another assay deals with CCRF-CEM leukemia. Particulars: 10 µM unless noted.
In the next assay the test system is MOLT-4 leukemia. Particulars: 10 µM unless noted.
A further assay relates to SR leukemia. Particulars: 10 µM unless noted.
A further assay deals with RPMI-8226 leukemia. Particulars: 10 µM unless noted.
Another assay relates to OVCAR-8 ovarian. Particulars: 10 µM unless noted.
The test system of another assay is OVCAR-5 ovarian. Particulars: 10 µM unless noted.
A further assay relates to OVCAR-4 ovarian. The following applies: 10 µM unless noted.
The test system of the next assay is SK-OV-3 ovarian. Particulars: 10 µM unless noted.
In the next assay the test system is IGROV1 ovarian. Particulars: 10 µM unless noted.
A further assay concerns OVCAR-3 ovarian. Particulars: 10 µM unless noted.
The next assay deals with HS 578T breast. Particulars: 10 µM unless noted.
Another assay has as its system NCI/ADR-RES ovarian. Particulars: 10 µM unless noted.
The test system of the next assay is CAKI-1 renal. The following applies: 10 µM.

As for `CCN(CC)CCNc1ccc([N+](=O)[O-])c2sc3cc(Cl)ccc3c(=O)c12`, the growth in the assay with SK-MEL-2 melanoma is 82.1%; in the assay on EKVX NSCLC, 78.9%; with SN12C renal, -19.3% (active); with UO-31 renal, -79.5% (active); in the assay on TK-10 renal it was 66.9%; in the assay with A498 renal, 73.5%. Also, the growth in the assay with CCRF-CEM leukemia is 12.9%; with MOLT-4 leukemia, 29%; with SR leukemia, 9.3% (active); in the assay with RPMI-8226 leukemia, 3.51% (active); in the assay with OVCAR-8 ovarian, 3.32% (active); with OVCAR-5 ovarian it was 38.7%. Also, the growth with OVCAR-4 ovarian was -37.6% (active); in the assay with SK-OV-3 ovarian it was 86.3%; in the assay with IGROV1 ovarian, 15.1%; in the assay on OVCAR-3 ovarian, 71.5%; in the assay with HS 578T breast, 80.2%; in the assay with NCI/ADR-RES ovarian, 33.9%.

Regarding `CCc1c(C)c2cc(-n3c(-c4ccc(OC)cc4)csc3=N)c(O)c(C)c2oc1=O`, the growth in the assay with SK-MEL-2 melanoma is 10.7%; in the assay with EKVX NSCLC it was 19.4%; in the assay on SN12C renal, 10.2%; with UO-31 renal, 14.3%; in the assay on TK-10 renal it was 64.7%; with A498 renal it was 17.1%. Besides, the growth in the assay on CCRF-CEM leukemia was 7.21% (active); with MOLT-4 leukemia it was 6.48% (active); in the assay with SR leukemia, 3.54% (active); in the assay with RPMI-8226 leukemia it was -9.39% (active); with OVCAR-8 ovarian it was 17.9%; with OVCAR-5 ovarian it was 44%. Moreover, the growth in the assay on OVCAR-4 ovarian is 12.3%; in the assay on SK-OV-3 ovarian, 43.8%; in the assay on IGROV1 ovarian, 25.1%; in the assay on OVCAR-3 ovarian, 9% (active); in the assay with HS 578T breast, 24.5%; with NCI/ADR-RES ovarian, 11.4%.

Turning to `CCn1cc(C(=O)O)c(=O)c2cc(F)c(N3CCN(CC(=O)Nc4ccc(C(C)=O)cc4)CC3)cc21`, the growth with SK-MEL-2 melanoma is 92.8%; with EKVX NSCLC, 103%; with SN12C renal, 98.9%; in the assay with UO-31 renal, 93.6%; in the assay with TK-10 renal, 89.3%; in the assay with A498 renal it was 95.5%. The growth was 98.7% in the assay with CCRF-CEM leukemia; 97.6% in the assay on MOLT-4 leukemia; 91.9% in the assay with SR leukemia; 106% in the assay on RPMI-8226 leukemia; 100% in the assay with OVCAR-8 ovarian; 107% in the assay with OVCAR-5 ovarian. In addition, the growth with OVCAR-4 ovarian was 113%; with SK-OV-3 ovarian, 99.9%; in the assay with IGROV1 ovarian it was 102%; with OVCAR-3 ovarian, 111%; with HS 578T breast it was 101%; with NCI/ADR-RES ovarian, 97.1%.

`Cc1ccc(N(CC2=NCCN2)c2cccc(O)c2)cc1`: the growth was 107% in the assay with SK-MEL-2 melanoma; 90.2% with EKVX NSCLC; 94.6% in the assay on SN12C renal; 79.7% with UO-31 renal; 102% in the assay on TK-10 renal; 90% in the assay with CAKI-1 renal. For the same compound, the growth in the assay with CCRF-CEM leukemia was 98.5%; with MOLT-4 leukemia, 97.7%; with SR leukemia it was 95.3%; in the assay with RPMI-8226 leukemia, 94.5%; in the assay with OVCAR-8 ovarian, 95.2%; in the assay on OVCAR-4 ovarian it was 103%. Also, the growth is 105% in the assay with SK-OV-3 ovarian; 90.3% in the assay on IGROV1 ovarian; 112% with OVCAR-3 ovarian; 101% in the assay with HS 578T breast; 104% in the assay with NCI/ADR-RES ovarian.

Take `CCN(CC)CC(=O)Nc1c(C)cccc1C`: the growth in the assay with SK-MEL-2 melanoma was 104%; with EKVX NSCLC it was 85.2%; in the assay on SN12C renal, 98.8%; with UO-31 renal, 83.2%; with TK-10 renal, 116%; in the assay with CAKI-1 renal, 94.3%. For the same compound, the growth in the assay with A498 renal was 102%; with CCRF-CEM leukemia it was 103%; in the assay on MOLT-4 leukemia it was 104%; with RPMI-8226 leukemia, 114%; in the assay on OVCAR-8 ovarian, 107%; in the assay with OVCAR-4 ovarian, 104%. In addition, the growth in the assay with IGROV1 ovarian is 106%; in the assay with HS 578T breast, 110%; in the assay on NCI/ADR-RES ovarian it was 104%.

Regarding `CC(=O)Oc1ccc(C(OC(C)=O)OC(C)=O)cc1`, the growth with SK-MEL-2 melanoma is 104%; with EKVX NSCLC, 94.1%; with SN12C renal, 102%; in the assay on UO-31 renal, 89.8%; with TK-10 renal, 98.8%; in the assay with A498 renal, 92.3%. Besides, the growth was 94.5% in the assay with CCRF-CEM leukemia; 91.1% in the assay with MOLT-4 leukemia; 88.8% in the assay on SR leukemia; 107% in the assay with RPMI-8226 leukemia; 114% in the assay on OVCAR-8 ovarian; 108% in the assay with OVCAR-5 ovarian. For the same compound, the growth in the assay on OVCAR-4 ovarian was 117%; with SK-OV-3 ovarian, 97.6%; in the assay on IGROV1 ovarian, 109%; in the assay on OVCAR-3 ovarian, 103%; in the assay on HS 578T breast it was 105%; in the assay on NCI/ADR-RES ovarian, 103%.

`CCn1c(C)nc([N+](=O)[O-])c1Sc1nc(N)nc2nc[nH]c12`: the growth with SK-MEL-2 melanoma was 40.5%; in the assay on EKVX NSCLC, 38.9%; in the assay on SN12C renal it was 33%; in the assay with UO-31 renal, 37.5%; in the assay on TK-10 renal, 34.5%; in the assay on A498 renal it was 57%. The growth with CCRF-CEM leukemia is 11.8%; in the assay on MOLT-4 leukemia, 14.3%; in the assay on SR leukemia, 16.6%; with RPMI-8226 leukemia it was 3.41% (active); with OVCAR-8 ovarian, 24.1%; with OVCAR-5 ovarian it was 31.7%. The growth in the assay with OVCAR-4 ovarian is 47.4%; in the assay on SK-OV-3 ovarian, 5.32% (active); in the assay with IGROV1 ovarian, 77.5%; in the assay on OVCAR-3 ovarian, 24.5%; with HS 578T breast, 50.4%; in the assay with NCI/ADR-RES ovarian, 25.5%.

For `C=C1C(=O)O[C@H]2[C@H]1CC/C(COC(=O)OC/C1=C/CC[C@@]3(C)O[C@H]3[C@H]3OC(=O)[C@@H](CN(C)C)[C@@H]3CC1)=C\CC[C@@]1(C)O[C@@H]21`, the growth is 27.4% with SK-MEL-2 melanoma; 48.8% in the assay on EKVX NSCLC; 10.7% with SN12C renal; -16.2% (active) in the assay on UO-31 renal; -42.7% (active) in the assay with TK-10 renal; 58.5% in the assay with A498 renal. The growth with CCRF-CEM leukemia was -13.3% (active); in the assay on MOLT-4 leukemia it was -30.9% (active); in the assay on SR leukemia it was -8.72% (active); in the assay on RPMI-8226 leukemia, -5.37% (active); with OVCAR-8 ovarian it was 9.26% (active); in the assay with OVCAR-5 ovarian it was 7.16% (active). Also, the growth was 46% in the assay with OVCAR-4 ovarian; 87.7% in the assay on SK-OV-3 ovarian; 10.4% in the assay with IGROV1 ovarian; -90.3% (active) in the assay with OVCAR-3 ovarian; 57.4% with HS 578T breast; 91.2% with NCI/ADR-RES ovarian.

These data come from PubChem BioAssay (NCI).
